PubChem BioAssay AID1851 (National Center for Advancing Translational Sciences (NCATS), 2009)
Where “and” joins values, the source holds several entries; their conditions need not be identical. Equal values may be shown once. Among all 16,000 compounds or so, about 5,700 (36%) were called active. About 24% were inconclusive and are not listed. The list shows a part of the results. Unmarked numbers belong to inactive results. Calls come from the whole dose curve; as a rule, active = well fitted curve in the direction sought with a large enough effect; inconclusive = small, poorly fitted or top-dose-only effect, or effect the other way; inactive = no such curve, though single readings can be large or run the other way. Peptide text beside a SMILES is read from it.

What follows are compounds tested against Cytochrome P450 1A2 (Homo sapiens) (UniProt P05177) (assay: Cytochrome panel assay with activity outcomes). Details: recombinant CYP, pro-luciferin dealkylation, luminescence, p450-cyp1a2; series mostly up to 57.1 µM.
% is set by controls: 0 for no effect and ±100 for the full control effect.

Chain of Cytochrome P450 1A2 (Homo sapiens) (P05177 whole entry, looked up): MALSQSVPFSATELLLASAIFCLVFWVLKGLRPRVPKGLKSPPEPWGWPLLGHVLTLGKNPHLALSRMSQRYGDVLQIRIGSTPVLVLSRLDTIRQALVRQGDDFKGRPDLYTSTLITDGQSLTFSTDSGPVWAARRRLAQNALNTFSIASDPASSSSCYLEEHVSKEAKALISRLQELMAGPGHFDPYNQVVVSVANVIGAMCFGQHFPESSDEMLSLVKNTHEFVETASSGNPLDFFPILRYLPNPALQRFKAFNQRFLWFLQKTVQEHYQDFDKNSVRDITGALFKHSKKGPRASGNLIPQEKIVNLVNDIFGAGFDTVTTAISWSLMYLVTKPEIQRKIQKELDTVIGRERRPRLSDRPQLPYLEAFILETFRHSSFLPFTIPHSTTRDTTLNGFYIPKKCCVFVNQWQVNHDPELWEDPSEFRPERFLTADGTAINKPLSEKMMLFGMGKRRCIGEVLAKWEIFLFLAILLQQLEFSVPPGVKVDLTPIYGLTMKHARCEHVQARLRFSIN

Structure (SMILES)	AC50	activity, negative = inhibition
Cn1c(-c2sc(=S)n(-c3ccccc3)c2N)nc2ccccc21	0.708 µM (active)	
O=C(O)C/C(=C\c1ccccc1)C(=O)O		-13% [at 11.4 µM]
COc1cccc(-c2nccc(NCc3ccccc3)n2)c1	0.501 µM (active)	
CCN(CC)c1ccc(SS(=O)(=O)O)cc1	inactive	
Cc1nnc(N(C)C(=O)c2ccccn2)s1	inactive	
COc1cc(C)nc(N2CCCC(C(=O)Nc3cc(Cl)ccc3OC)C2)n1 (stereo not given)	3.55 µM (active)	
COc1c(Cl)cc(Cl)cc1CNCCNCC(C)O (stereo not given)	11.2 µM (active)	
Cc1cc2ccccc2n1CCNC(=O)C1CCCC1	1 µM (active)	
N=C(N)SCC(=O)O		-10.2% [at 2.29 µM]
CCOC(=O)c1cnn(-c2nc(-c3cccc(F)c3)cs2)c1C(F)(F)F	2.24 µM (active)	
COc1ccc(C2=CSC(/N=C/c3ccc(F)cc3)=NN2)cc1	2.82 µM (active)	
CCOC(=O)CSC1=C(C#N)C(C)C2=C(CCCC2=O)N1 (stereo not given)	2.51 µM (active)	
Cc1cccc(C(=O)NC2CCN(C(=O)N3CCOCC3)CC2)c1	inactive	
CN(N=O)C(=O)N[C@H]1[C@@H](O)[C@H](O)[C@H](CO)O[C@@H]1O	inactive	
CCN1C(=O)/C(=C/C=C2/SCCN2C)SC1=S	1 µM (active)	
O=[N+]([O-])c1ccc(S(=O)(=O)Cc2ccccc2)c2nonc12		-5.25% [at 2.29 µM]
O=C(Nc1cnc2ccccc2c1)c1cccc(-n2cnnn2)c1	12.6 µM (active)	
CCOC(=O)C(C)CC(C)C(=O)N1CCOCCN(C(=O)C(C)CC(C)C(=O)OCC)CCOCC1 (stereo not given)	inactive	
O=C(O)NCC1CCCCC1 (tested in a mixture with another compound)		-10.2% [at 11.4 µM]
COC(=O)C/C=C\[C@@H](C)[C@@H]1C=C[C@H](OC(C)=O)[C@H](COC(C)=O)O1		-1.57% [at 11.4 µM]
NC(N)=Nc1ccc(Cl)cc1	inactive	
Cc1cccc(N(C)S(=O)(=O)c2ccc3[nH]c(=O)c(=O)[nH]c3c2)c1	inactive	
COc1cccc(-c2ccc3ncnc(N4CCOCC4)c3c2)c1	1 µM (active)	

Structure (SMILES)	AC50	activity, negative = inhibition
CCNC(=O)C/C(C)=N/NC(=O)C12CC3CC(CC(C3)C1)C2	inactive	
CC(=O)SCC[N+](C)(C)C	inactive	
c1ccc(C(c2ccccc2)N2CCC3(CCNCC3)CC2)cc1	inactive	
CCC1OC23CCCCC2C(C#N)(C(=N)O3)C1(C#N)C#N (stereo not given)	inactive	
CCOC(=O)CCCNC(=O)c1cncc(Br)c1	12.6 µM (active)	
CO[C@]1(NC(=O)CSCC#N)C(=O)N2C(C(=O)O)=C(CSc3nnnn3C)CS[C@H]21	inactive	
CCOc1ccc(/C(O)=C2\C(=O)C(=O)N(CCOCCO)C2c2ccccc2OC)cc1 (stereo not given)	inactive	
O=C(O)c1c(Cl)c(Cl)c(Cl)c(Cl)c1C(=O)Nc1ccc2cn[nH]c2c1	0.2 µM (active)	
CO[C@@H]1/C=C\O[C@]2(C)Oc3c(C)c(O)c4c(O)c(cc(O)c4c3C2=O)NC(=O)/C(C)=C\C=C/[C@H](C)[C@@H](O)[C@H](C)[C@H](O)[C@H](C)[C@H](OC(C)=O)[C@@H]1C		-9.97% [at 11.4 µM]
CCCN1C(=O)/C(=C/c2ccc(C)s2)SC1=Nc1ccc(OC)cc1	11.2 µM (active)	
CCOc1cccc(NC(=O)CSc2nc(C)c3c(c2C#N)CCCC3)c1	inactive	
CC(C)SC(=N)N	inactive	
CS(=O)(=O)N1N=C(c2ccc(Br)cc2)CC1c1ccc2c(c1)OCO2 (stereo not given)	3.55 µM (active)	
Cc1[nH]n(-c2ccc(S(=O)(=O)O)cc2)c(=O)c1N=Nc1ccccc1		-10.5% [at 11.4 µM]
COc1cc(/C=N/O)cc(Br)c1OCc1cccc(Cl)c1	0.631 µM (active)	
O=C1O/C(=C\Br)CC[C@@H]1c1cccc2ccccc12	inactive	
COc1cccc(-c2nccc(NC3CCNCC3)n2)c1	6.31 µM (active)	
COc1cccc(NC(=O)c2cc(-c3cccnc3)nc3c(Cl)cccc23)c1	8.91 µM (active)	
FC(F)(F)c1cc(-c2ccco2)nc(NCCc2ccccc2)n1	2.82 µM (active)	
COc1cc(C)ccc1OCCCOc1ccccc1Br	1.58 µM (active)	
CCCCSc1ccc2nc(-c3ccc(C#N)cc3)cn2c1	2.82 µM (active)	
Cc1cc(NC(=O)Nc2ccc(F)cc2)no1	10 µM (active)	
Cc1cc(/C=N/n2cnnc2)c(C)n1-c1ccc(OCc2ccccc2F)cc1	12.6 µM (active)	
C/C(CCN1CCc2nc(-c3ccccc3)c(-c3ccccc3)cc2C1)=N\OC[C@@H](C)[C@H](OCc1ccccc1)C(C)C		-4.9% [at 11.4 µM]

Structure (SMILES)	AC50	activity, negative = inhibition
CNCCc1ccccn1	inactive	
CC(=O)Nc1ccc(NCN2C(=O)C3C4CCC(C4)C3C2=O)cc1 (stereo not given)	inactive	
O=c1c(-c2cc(F)cc(F)c2)nc2cncnc2n1-c1ccccc1	12.6 µM (active)	
Cc1cc(C)c(S(C)(=O)=O)c(Oc2ccc(C(C)(C)C)cc2)n1	4.47 µM (active)	
Cc1c(Nc2cc(N3CCCC(C)C3)c3nonc3c2[N+](=O)[O-])c(=O)n(-c2ccccc2)n1C (stereo not given)	inactive	
COCCNC(=O)Cn1cnc2ccc(S(=O)(=O)N3CCC(C)CC3)cc2c1=O	inactive	
O=C(O)[C@@H](Cc1c[nH]c2ccccc12)C(=O)NO		-20.4% [at 11.4 µM]
CS(=O)(=O)N1CCC2(CCCN(C(c3ccccc3)c3ccccc3)C2)CC1	inactive	
CC1(C)CC(=O)c2cn3ncnc3nc2C1	inactive	
COC(=O)C(CC(C)C)NC(=O)C(N)Cc1ccccc1 (stereo not drawn) (H-Phe-Leu-OMe; configuration not given here)	inactive	
CO[C@@H]1COC(=O)CCC[C@@H](C)[C@H](OC)COC(=O)CCC[C@H]1C		5.33% [at 11.4 µM]
COc1ccc(C(=O)Nc2ccc3c(c2)nc(CN2CCN(C(C)=O)CC2)n3C)cc1	inactive	
C[C@@]12CCC(=O)C=C1CC[C@H]1[C@H]3CC[C@](O)(C(=O)CO)[C@]3(C)CC(=O)[C@@H]12	inactive	
COc1ccc(NC(=O)N2CC3(CCN(C(=O)c4c(C)noc4C)CC3)C2)cc1	inactive	
Cc1cccc2c1OCC/C2=N\NC(=O)COc1ccccc1Cl	0.891 µM (active)	
Nc1c(S(=O)(=O)O)cc(Nc2cccc(S(N)(=O)=O)c2)c2c1C(=O)c1ccccc1C2=O	3.98 µM (active)	
CS(=O)(=O)Nc1ccc(C(=O)N2CCN(c3ccccc3)CC2)cc1	inactive	
CCOC(=O)C1CCCN(C(=O)CCn2nc(-c3ccccc3)ccc2=O)C1 (stereo not given)	inactive	
O=C(c1cccc(F)c1)N1CCC2(CC1)CCN(c1ccc(-c3ccccc3)cc1)CC2	inactive	
OCCN(Cc1ccccc1)Cc1cccc(Cl)c1Cl	5.62 µM (active)	
CC1CCN(C(=O)c2ccc(COc3ccccc3Cl)o2)CC1	3.16 µM (active)	
N#CCCSC(=S)[C@H]1CCCC1=N	3.16 µM (active)	
COC(=O)[C@H]1C[C@@H]1[C@H](NC(=O)OCc1ccccc1)c1ccccc1	0.126 µM (active)	
CC(C)CN1CCC2(CC1)CCN(C(=O)c1csnn1)CC2	inactive	

Structure (SMILES)	AC50	activity, negative = inhibition
O=C(O)/C=C1\NC(=O)c2ccccc21	inactive	
CN(NC(=O)NN)c1ncc(C(F)(F)F)cc1Cl	14.1 µM (active)	
CCCCN(CC)S(=O)(=O)N1CCC(C(=O)NCCCN2CCOCC2)CC1	inactive	
Cc1nc2sc(C#N)c(N)c2c2c1CCCC2	2 µM (active)	
Clc1cccc(Cl)c1CSc1nnc(/C=C/c2ccccc2)o1	4.47 µM (active)	
N[C@H](CCC(=O)NCC(=O)O)C(=O)O	inactive	
Cc1cc(Cl)ccc1Oc1ncc(-c2ccc(Cl)cc2)cn1	0.794 µM (active)	
COc1cc2c(cc1OC)C(C(=O)Nc1ccc3c(c1)OCCO3)C(c1cccnc1)N(C)C2=O (stereo not given)	inactive	
C[N+]1(CCC(=O)c2ccco2)CC2CCC(CC2)C1 (stereo not given)		-10.2% [at 11.4 µM]
CCCc1nnc(SCC(=O)N2CCCCC2)n1CCCOC	inactive	
CN1CCN(c2ncc3nc(-c4cc(F)cc(F)c4)c(=O)n(C4CC4)c3n2)CC1	15.8 µM (active)	
CCCCN1C(=O)CCC(C(=O)O)C1c1ccccc1 (stereo not given)	inactive	
CC(=O)[C@@H]1CC[C@@H]2[C@@H]3C[C@H](C)C4=CC(=O)CC[C@@]4(C)[C@H]3[C@H](O)C[C@]21C	inactive	
COc1ccc(CN2CCN(C(=O)CC(C)C)CC2)c(OC)c1OC	inactive	
COc1ccc(NC(=O)CSc2nc(C)c3c(c2C#N)CCCC3)cc1	2.51 µM (active)	
COc1cc(C(=O)NCC(c2cccnc2)N2CCN(C)CC2)cc(OC)c1OC (stereo not given)	20 µM (active)	
COc1cccc(C2=CC(c3ccccc3)n3nnnc3N2)c1 (stereo not given)	1.12 µM (active)	
c1ccc(C2=NN[C@@H]3c4ccccc4-c4ccccc4N3C2)cc1	0.2 µM (active)	
CCOc1ccc2nc(N3CCCCCC3)sc2c1	2.82 µM (active)	
Cc1ccc(C)c(NC(=O)Cn2c([N+](=O)[O-])cnc2C)c1	inactive	
Cc1ccc(CCN2CC(C(=O)NCCCN(C)Cc3ccccc3)CC2=O)cc1 (stereo not given)	inactive	
O=C(CCN1CCN(c2ccccc2F)CC1)Nc1ccccc1F	inactive	
Nc1nc(-c2cccnc2)cc(-c2cc(-c3cccnc3)nc(N)n2)n1		-15.9% [at 2.29 µM]
